Screens: PubChem BioAssay, Johns Hopkins Ion Channel Center
Hits are enriched below; roughly 1.6% of the tested compounds scored in any of these assays.
KCNQ2 pot: KCNQ2 (rat) channel potentiation; CHO-K1 KCNQ2, FluxOR thallium flux fluorescence; stronger effect = higher value; AID 2239; hit rate 0.54% among 310,000; B-score at 10 µM; O88943;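 active = fluorescence ratio B-score at least 3 SD of library B-scores, with initial fluorescence B-score within 3 of them, cut at about 5.3 in these data; same plate scores as AID 2156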;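 note: B-score of peak minus minimum over baseline fluorescence ratio after K+ and Tl+ stimulus; positive B-score means potentiation of KCNQ2 with more thallium influx and brighter signal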
KCNQ2 inh: inhibitors of rat KCNQ2 potassium channel; B-score at 10 µM; AID 2156; CHO-K1 KCNQ2, FluxOR thallium flux, 20 min; stronger effect = lower value; hit rate 1.1% among 310,000;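 active = fluorescence ratio B-score at most minus 3 library SDs, with starting brightness B-score within 2 library SDs, cut at about -5.5 in these data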
KCNQ2 block conf: rat KCNQ2 channel inhibition, confirmatory screen; KCNQ2-expressing cells, thallium flux; stronger effect = lower value; activity change, negative = inhibition, % at 10 µM; hit rate 57% among 1,000; shares compounds with KCNQ2 inh
KCNQ1 spec: KCNQ2 inhibitor that also affects human KCNQ1 channel; shares compounds with KCNQ2 inh; KCNQ1-expressing cells, FluxOR thallium flux fluorescence; stronger effect = lower value; activity change, negative = inhibition, % at 10 µM; hit rate 15% among 1,000; AID 493026;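 active = activity change at least 3 SD of negative controls below their mean in both duplicate wells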;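 note: CHO cells stably transfected with KCNQ1 and depolarized by potassium stimulus; peak minus minimum fluorescence over baseline after thallium addition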
Target sequence (P51787 whole entry, looked up): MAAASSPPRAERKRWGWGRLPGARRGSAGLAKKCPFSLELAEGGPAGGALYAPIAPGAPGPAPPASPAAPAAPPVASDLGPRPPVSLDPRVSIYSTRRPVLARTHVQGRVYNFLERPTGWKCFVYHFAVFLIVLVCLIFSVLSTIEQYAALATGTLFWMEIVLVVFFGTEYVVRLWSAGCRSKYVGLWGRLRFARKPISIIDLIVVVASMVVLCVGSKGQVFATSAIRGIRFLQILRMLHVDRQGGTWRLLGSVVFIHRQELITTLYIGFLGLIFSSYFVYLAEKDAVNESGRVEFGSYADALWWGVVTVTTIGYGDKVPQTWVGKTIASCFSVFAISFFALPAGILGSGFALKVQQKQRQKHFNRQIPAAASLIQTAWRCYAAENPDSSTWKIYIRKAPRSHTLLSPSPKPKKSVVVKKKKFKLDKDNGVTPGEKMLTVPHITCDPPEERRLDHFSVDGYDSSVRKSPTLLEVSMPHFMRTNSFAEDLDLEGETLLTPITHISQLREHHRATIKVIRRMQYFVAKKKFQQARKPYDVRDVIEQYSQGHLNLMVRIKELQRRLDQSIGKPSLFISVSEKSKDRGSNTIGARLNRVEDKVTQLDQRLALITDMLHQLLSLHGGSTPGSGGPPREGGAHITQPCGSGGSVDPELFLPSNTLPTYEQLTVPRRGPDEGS
CHO Tl ctr: counter-screen for KCNQ2 inhibitors: effect in parental CHO cells. shares compounds with KCNQ2 inh. thallium flux counter-screen; stronger effect = lower value. activity change, % at 10 µM. hit rate 14% among 1,000
KCNQ2 patch conf: rat KCNQ2 inhibition confirmed by electrophysiology; shares compounds with KCNQ2 inh; KCNQ2-expressing cells, automated patch clamp current; calls only at 10 µM; hit rate 49% among 550; AID 588531
Large screens that a line does not name were inactive (follow-up assays come after a bar, where shown). Unless noted, the rule behind the calls is not given here.

COc1ccc(-c2noc(=O)n2Cc2ccccc2Cl)cc1	none (no result: KCNQ2 pot)
O=C(c1cc(COc2ccc(F)cc2Cl)on1)N1CCSCC1	none (no result: KCNQ2 pot)
CCn1c(=O)c(C(=O)NCc2ccc(Cl)cc2)c(O)c2ccccc21	KCNQ2 inh -7.56 | KCNQ2 block conf -25.0% | KCNQ1 spec inactive | CHO Tl ctr inactive | KCNQ2 patch conf inactive
CCOC(=O)[C@H]1NN=C(C(=O)OC)[C@@H]1c1ccccc1	none
COc1ccc(Cl)cc1NC(=S)NCCc1ccc(F)cc1	KCNQ2 inh -8.7 | KCNQ2 block conf -36% | KCNQ1 spec -34% | CHO Tl ctr -30% | KCNQ2 patch conf active
COc1cc(-c2nc3ccccn3c2NCc2ccccc2)ccc1SC1CCCCC1	KCNQ2 inh -8.7 | KCNQ2 block conf inactive | KCNQ1 spec inactive | CHO Tl ctr inactive
COc1ccc(C(CNC(=O)COc2ccccc2C)N2CCCC2)cc1 (centres undefined)	none (no result: KCNQ2 pot)
COc1ccccc1/C=N/NC(=O)C(=O)N1CCN(c2ccccc2OC)CC1	none
C=C(c1ccccc1O)n1ccnc1	none
Cc1ccc(S(=O)(=O)N2CCCOC2CNC(=O)C(=O)NC2CCCC2)cc1 (centres undefined)	none
Cc1ccc(NC(=O)c2c3c(nc4ccccc24)CCC3)cc1	none (no result: KCNQ2 pot)
CCOC(=O)N1CCN(CCC(=O)c2ccc(Br)cc2)CC1	KCNQ2 inh -7.14 | KCNQ2 block conf inactive | KCNQ1 spec inactive | CHO Tl ctr inactive
CC(=O)N1CCN(c2ccc(NS(=O)(=O)c3ccc(C)cc3)cc2)CC1	none
Cc1ccc(C(=O)NNC(=O)c2ccc3ncccc3c2)cc1	none
CNNC(=S)Nc1cccc(SC)c1	none
CC(C)[C@@H](C(=O)N1CCN(C(=O)OC(C)(C)C)CC1)n1cc(CCO)nn1	none
COc1ccc2[nH]c(=O)c(C(c3nnnn3C3CCCCC3)N3CCN(C)CC3)cc2c1 (centres undefined)	none (no result: KCNQ2 pot)
Cc1ccc(S(=O)(=O)NCc2ccccc2C)cc1	none (no result: KCNQ2 pot)
CC(C)Oc1cccc(C(=O)C2CCCN(Cc3cnc(N4CCOCC4)s3)C2)c1 (centres undefined)	none (no result: KCNQ2 pot)
CCOC(=O)c1sc(NC(=O)c2cc(-c3ccccc3C)nc3ccccc23)c(C#N)c1C	KCNQ2 inh -9 | KCNQ2 block conf -40% | KCNQ1 spec -36% | CHO Tl ctr -26% | KCNQ2 patch conf inactive
CN(C)c1ccnc(N(Cc2ccccc2)Cc2ccccc2)c1C#N	KCNQ2 inh -7.18 | KCNQ2 block conf inactive | KCNQ1 spec inactive | CHO Tl ctr inactive
N#Cc1ccc(/C=C/C(=O)c2cccnc2)cc1	KCNQ2 inh -11 | KCNQ2 block conf -29% | KCNQ1 spec inactive | CHO Tl ctr inactive | KCNQ2 patch conf inactive
CCN(CC)C(=O)CSc1nc2ccccc2c(=O)n1-c1cccc(OC)c1	none (no result: KCNQ2 pot)
Cc1ccc(NCCC(=O)c2cccs2)cc1C	KCNQ2 inh -6.7 | KCNQ2 block conf inactive | KCNQ1 spec inactive | CHO Tl ctr inactive
CCOC(=O)c1cnc2c(OC)cccc2c1N1CCN(c2ccccc2OC)CC1	KCNQ2 inh -12.1 | KCNQ2 block conf -29.5% | KCNQ1 spec inactive | CHO Tl ctr inactive | KCNQ2 patch conf inactive
Cc1ccc([N+](=O)[O-])cc1NC(=O)CSc1nnc(C)n1CC1CCCO1 (centres undefined)	none
Cc1ccc2cc3c(N)[nH]nc3nc2c1	none
Cc1nc2scc(C)n2c(=O)c1S(=O)(=O)NCC1CCN(Cc2ccc(F)cc2)CC1	none
Cn1c(=O)c2c(nc(CN3CCc4ccccc4C3)n2Cc2ccc(F)cc2)n(C)c1=O	none (no result: KCNQ2 pot)
COC(=O)c1ccc2c(=O)n(Cc3ccc(C(=O)NCCCN4CCC(C)CC4)cc3)c(=S)[nH]c2c1	none
CCN(Cc1ccccc1)C(c1cccs1)c1nnnn1C1CCCCC1 (centres undefined)	KCNQ2 inh -10 | KCNQ2 block conf -34% | KCNQ1 spec inactive | CHO Tl ctr inactive | KCNQ2 patch conf inactive
Cc1ccc(OCCCCN2CCCCC2)c(C)c1	none
CCCC(O)(c1ccc(OC)cc1)C(CN1CCOCC1)c1ccc(Cl)cc1 (centres undefined)	none
Cc1ccc(S[C@@H](CCN2CC[C@H](C)CCC2=O)c2ccccc2)cc1	none (no result: KCNQ2 pot)
Cc1ccccc1-c1nc(CS(=O)CC(=O)NC2CCCCC2)c(C)o1 (centres undefined)	none
CNc1ccc(Br)cc(C(=O)/C=C/c2cc(OC)ccc2OC)c1=O	none (no result: KCNQ2 pot)
Cc1nc(SCC(=O)Nc2cc(C(N)=O)cc(C(N)=O)c2)c2c(C)c(C)sc2n1	none
c1ccc2c(c1)ccc1ncccc12	none
CCN1CCN(S(=O)(=O)c2ccc(Cl)c(C(=O)N(C)Cc3cccc(Cl)c3Cl)c2)CC1	KCNQ2 inh -6.9 | KCNQ2 block conf inactive | KCNQ1 spec inactive | CHO Tl ctr inactive
CCN(c1ccc(OC)cc1)S(=O)(=O)c1ccc2c(c1)NC(=O)CS2	none (no result: KCNQ2 pot)
COc1ccc(S(=O)(=O)Nc2ccc(N3CCOCC3)cc2)cc1	none
COc1ccccc1N1CCN(C2=Nc3cccc4cccc2c34)CC1	KCNQ2 inh -8.96 | KCNQ2 block conf -34.5% | KCNQ1 spec inactive | CHO Tl ctr inactive | KCNQ2 patch conf active
COc1ccc(-c2cc(C(=O)Nc3ccc(Cl)cc3Cl)c3ccccc3n2)cc1OC	none (no result: KCNQ2 pot)
COc1ccccc1NC(=S)N1CCN(c2cccc(C)c2C)CC1	none
O=c1[nH]cc(N=Cc2cc([N+](=O)[O-])ccc2O)c(=O)[nH]1	none (no result: KCNQ2 pot)
Cc1ccccc1C(N)c1ccncc1 (centres undefined)	none (no result: KCNQ2 pot)
CC(C)CCOc1ccc(C(=O)NCC(c2ccco2)N(C)C)cc1 (centres undefined)	none
CN(C)CCCNC(=O)c1ccc(-c2nc(-c3ccc(Cl)cc3)cs2)cc1	KCNQ2 inh -12 | KCNQ2 block conf -22% | KCNQ1 spec inactive | CHO Tl ctr inactive | KCNQ2 patch conf inactive
Cc1ccc(CNS(=O)(=O)c2ccc(C(C)(C)C)cc2)n1C	KCNQ2 inh -7.1 | KCNQ1 spec inactive | CHO Tl ctr inactive | KCNQ2 patch conf active
COc1ccc(N=Cc2cccc(C)c2O)cc1Cl	none
CCC(C)Sc1cccc(-c2nc3ccc(Cl)cn3c2NCc2ccccc2)c1 (centres undefined)	KCNQ2 inh -7.3 | KCNQ2 block conf -33% | KCNQ1 spec -38% | CHO Tl ctr -25% | KCNQ2 patch conf active
COc1ccc(/C=N/Nc2cc(C)nc3ccc(OC)cc23)c(OC)c1	KCNQ2 inh -9 | KCNQ2 block conf -41% | KCNQ1 spec -32% | CHO Tl ctr -24% | KCNQ2 patch conf inactive
COc1ccc(OC)c(Cc2nnc(CCC(=O)NCc3ccc(C)s3)o2)c1	none
CC(Sc1nnc(-c2cccs2)n1Cc1ccccc1)C(=O)NCc1ccc2c(c1)OCO2 (centres undefined)	KCNQ2 inh -9.8 | KCNQ2 block conf inactive | KCNQ1 spec inactive | CHO Tl ctr inactive
COc1ccc(NC(=O)c2c3c(nc4ccccc24)CCN(Cc2ccccc2)C3)c(OC)c1	KCNQ2 inh -11 | KCNQ2 block conf inactive | KCNQ1 spec inactive | CHO Tl ctr inactive
O=C(OCc1ccccc1)/C(=C/c1cccc(Br)c1)NC(=O)c1ccco1	KCNQ2 inh -9.6 | KCNQ2 block conf -25% | KCNQ1 spec inactive | CHO Tl ctr inactive | KCNQ2 patch conf active
